Test results from PubChem BioAssay AID588453 (National Center for Advancing Translational Sciences (NCATS), 2011).
Several values for one entry are separate records, joined by “and”; a condition that tells them apart may be missing. Identical values can stand only once. Out of some 390,000 compounds screened, about 4,000 (1%) were called active. Another 4% or so got no clear call; they are omitted. The list comes from a sample in which actives are over-represented; it also holds similar structures and randomly drawn compounds. A number with no mark means an inactive call. Calls follow the shape of the dose curve; as a rule, active = well fitted inhibition curve with a large enough effect; inconclusive = small, poorly fitted or top-dose-only effect; inactive = no such curve, though single readings can be large or run the other way.

Biological target: Thioredoxin reductase 1, cytoplasmic (Rattus norvegicus) (UniProt O89049)
Test: qHTS Assay for Inhibitors of Mammalian Selenoprotein Thioredoxin Reductase 1 (TrxR1): qHTS; also: nearly all actives have a fitted effect of over 65% in size
Conditions: recombinant rTrxR1, NADPH fluorescence consumption, selenite substrate; series mostly up to 114 µM; activity change, negative = inhibition: at the top concentration
Source text: The selenoprotein thioredoxin reductase (TrxR; EC 1.8.1.9) is a FAD containing homodimeric pyridine nucleotide-disulfide oxidoreductase with many cellular roles. Together with NADPH and its prime substrate thioredoxin (Trx), the enzyme forms the core of the Trx system. The mammalian Trx system exerts a wide spectrum of functions including redox regulation, antioxidant defense, regulation of transcription factors as well as support of cell growth and replication. Many of these functions involve the reduction of Trx, which may subsequently reduce a number of different substrates including ribonucleotide reductase, peroxiredoxins or NFkB. Mammalian TrxR itself also has a broad substrate specificity, reducing both protein and non-protein substrates, including low molecular weight compounds such as dehydroascorbate, lipoic acid, ubiquinone, and juglone. In addition, several drugs in clinical use for anticancer treatment are indeed known to target TrxR1.
This BioAssay is a validation of an NADPH fluorescence-based, dual-purpose qHTS rTrxR1 assay designed to find potential inhibitors and substrates of rTrxR1. For this particular BioAssay, actives are potential inhibitors. See related BioAssay for substrate data deposition.
NIH Molecular Libraries Probe Production Network [MLPCN]
NIH Chemical Genomics Center [NCGC]
Assay Provider: Elias Arner, Karolinska Institute
Assay protocol: 2 uL of reagents (buffer in column 4 as negative control and 90 nM rTrxR1 in columns 1-3 and 5-48) were dispensed into Greiner black solid-bottom 1,536-well assay plates, followed by 1 uL of NADPH (400 uM final concentration) to each well. The plates were centrifuged at 1000 rpm for 15 seconds and subsequently incubated for 5 min at room temperature (~22 deg C) to allow for rTrxR1 reduction. Compounds (23 nL) were then transferred via Kalypsys pin tool equipped with 1536-pin array (10 nL slotted pins, V&P Scientific, San Diego, CA). In addition, a duplicate 2-fold serial dilution of the control compounds auranofin, a known gold-based TrxR1 inhibitor, and juglone (5-hydroxy-1,4-naphthoquinone), a natural TrxR1 substrate, were pin-transferred to columns 2 and 3, respectively. After incubation for 15 min at room temperature (~22 deg C), 1 uL of selenite (400 uM final concentration) were dispensed to each well. The plate was immediately transferred to a ViewLux high-throughput CCD imager (PerkinElmer), wherein kinetic measurements of NADPH fluorescence (Ex 340 nm, Em 450 nm) were acquired (8 minute kinetic read, see Table 1). Read 1 was utilized to assess the capacity of a compound to serve as an rTrxR1 substrate, i.e. a decrease in NADPH fluorescence compared to the no-compound background is an indication of a substrate behavior for that particular compound. For inhibitory activity of a compound, delta values, computed as the difference in fluorescence intensity between the first and last reads of an 8-minute time kinetic window, were used. All reagents were diluted in an assay buffer consisting of 50 mM Tris-HCl, pH 7.5, 2 mM EDTA, and 0.01% Tween-20.
Throughout the screen, reagent bottle and all liquid lines were made light-tight to minimize reagent degradation. All screening operations were performed on a fully integrated robotic system (Kalypsys, San Diego, CA) containing one RX-130 and two RX-90 anthropomorphic robotic arms (Staubli, Duncan, SC). Library plates were screened starting from the lowest and proceeding to the highest concentration, and a 'double-pinning' step of the highest concentration was required to access higher concentrations of compounds. Vehicle-only plates, with DMSO being pin-transferred to the columns 5-48, were inserted uniformly at the beginning and the end of each library in order to monitor and record any shifts in the background, which can be affected by reagent dispensers or loss in enzyme activity over time. […]
% is scaled to controls: 0 for no effect and ±100 for the full control effect; potency is read from the fitted curve at half-maximal effect.

Sequence of Thioredoxin reductase 1, cytoplasmic (Rattus norvegicus) (O89049 whole entry, looked up): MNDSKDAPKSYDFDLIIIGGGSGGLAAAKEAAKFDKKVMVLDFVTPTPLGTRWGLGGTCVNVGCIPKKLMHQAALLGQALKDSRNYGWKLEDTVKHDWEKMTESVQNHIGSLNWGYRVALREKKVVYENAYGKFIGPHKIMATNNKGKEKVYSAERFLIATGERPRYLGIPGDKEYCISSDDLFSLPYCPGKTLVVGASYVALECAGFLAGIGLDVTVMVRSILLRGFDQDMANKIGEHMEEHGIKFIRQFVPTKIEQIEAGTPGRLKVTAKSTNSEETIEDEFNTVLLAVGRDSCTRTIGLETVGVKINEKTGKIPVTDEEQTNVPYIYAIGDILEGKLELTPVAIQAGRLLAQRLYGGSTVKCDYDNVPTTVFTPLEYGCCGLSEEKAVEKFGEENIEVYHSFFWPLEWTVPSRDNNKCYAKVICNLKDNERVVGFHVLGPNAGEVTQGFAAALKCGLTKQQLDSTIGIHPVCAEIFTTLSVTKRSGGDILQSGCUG

| SMILES | Potency | activity change, negative = inhibition |
| --- | --- | --- |
| CC[C@H]1CN2CCc3cc(OC)c(OC)cc3[C@@H]2C[C@@H]1C[C@H]1NCCc2cc(OC)c(OC)cc21 | inactive | – |
| COc1ccc(-n2c(-c3ccccc3)nc3ccccc3c2=O)cc1 | – | 11.3% |
| CCOc1ccc(CN(CCCl)CCCl)cc1C(=O)OC | 15.8 µM (active) | – |
| COc1ccc(OC)c(NC(=O)Cn2c(=O)oc3ccccc32)c1 | – | 25.1% |
| CC(=O)c1c(O)c(C)c(O)c(Cc2c(O)c3c(c(C(=O)/C=C/c4ccccc4)c2O)OC(C)(C)C=C3)c1O | 28.2 µM (active) and 11.2 µM (active) | – |
| CCOP(=O)(OCC)C(NC(=O)c1ccc(OC)cc1)C(Cl)(Cl)Cl (stereo not given) | – | 16.1% |
| Cc1cc(C=C2C(=O)NC(=O)NC2=O)c(C)n1-c1ccncc1 | – | -45.2% |
| CC(C)(C)c1ccc(CN2C(=O)CN=C(c3ccccc3)c3ccccc32)cc1 | – | 1.72% |
| CCN(CC)CCOC(=O)c1cc2cc(COC)ccc2o1 | – | 14.1% [at 57.1 µM] |
| CC1CCC(N(C)C2CCN(C)CC2)CC1 (stereo not given) | – | -4.72% |
| CN(C)CC1Oc2ccccc2OC1(O)c1ccccc1 (stereo not given) | 0.398 µM (active) | – |
| O=C(CN1CCCC1=O)NCCc1ccccc1 | – | 14.9% |
| CC(=O)Cc1ccc(OC(C)C)cc1 | – | -10.4% [at 57.1 µM] |
| c1cncc(CNCCc2c[nH]c3ccccc23)c1 | – | 13% |
| COCc1cc(OC(=O)N(C)C)nc(-c2ccc(C)c(Cl)c2)n1 | – | -11.1% |
| CCOC(=O)c1ncn2c1[C@@H]1CCCN1C(=O)c1cc(OC)ccc1-2 | inactive | – |
| COc1ccc(-c2nc(CS(=O)CC(=O)N3CCC4(CC3)OCCO4)c(C)o2)cc1 (stereo not given) | 7.08 µM (active) | – |
| Cc1ccnc(-n2c(C)cc(/C=C3\C(=O)NC(=S)N(C)C3=O)c2C)c1 | 35.5 µM (active) | – |
| O=C(O)/C=C/c1ccc2c(c1)OCO2 | – | 3.16% |
| CC(=O)c1ccc(OC(NC(=O)Cc2ccccc2)C(Cl)(Cl)Cl)cc1 (stereo not given) | 10 µM (active) | – |

| SMILES | Potency | activity change, negative = inhibition |
| --- | --- | --- |
| COc1ccc(S(=O)(=O)NCc2ccc(C(=O)N3CCC4(CC3)OCCO4)cc2)cc1 | – | -0.636% |
| O=C(O)C1CSC(c2cccnc2)N1 (stereo not given) | – | 23.3% [at 57.1 µM] |
| COC(=O)C1=C(c2cc3ccccc3s2)C[C@@H]2CC[C@H]1N2C(=O)NCCO | – | 2.91% [at 57.1 µM] |
| COc1cc([C@@H]2c3cc4c(cc3[C@H](OC(C)=O)[C@H]3COC(=O)[C@H]23)OCO4)cc(OC)c1OC | – | -1.87% |
| COC1=C[C@@H]2[C@@H]3Cc4ccc(OC)c(O)c4[C@]2(CCN3C)CC1=O | – | -6.63% |
| CC1=CC(=Cc2sc3ccccc3[n+]2C)C=C(C)O1 | – | -17.2% |
| COC(=O)C1=C(c2ccc(C(C)=O)cc2)C[C@@H]2CC[C@H]1N2C(=O)NCCNC(C)=O | – | 17.4% [at 57.1 µM] |
| CCC1(C)CC(=O)NC1=O (stereo not given) | inactive | – |
| C[N+]1(C)CCOC(O)(c2ccc(-c3ccc(C4(O)C[N+](C)(C)CCO4)cc3)cc2)C1 (stereo not given) | inactive | – |
| COc1ccc(NC(=O)N2CCC3(CC2)OCCO3)c(OC)c1 | – | 11.5% |
| C[C@@H]1C[C@@H]2O[C@H]2/C=C\C=C\C(=O)Cc2c(Cl)c(O)cc(O)c2C(=O)O1 | 12.6 µM (active) | – |
| CCNc1nc2[nH]c(=O)c3c(c2s1)OC(N)=C(C#N)C3c1cccs1 (stereo not given) | – | -8.85% |
| Cc1ccc(-n2c(C)cc(/C=C3\C(=O)NC(=O)N(C)C3=O)c2C)cc1C | – | -0.889% |
| CCCCN1C2CCC1CC(OC(c1ccc(F)cc1)c1ccc(F)cc1)C2 (stereo not given) | – | 3.2% |
| O=C(O)C1C2CCC(O2)C1C(=O)O (stereo not given) | – | -1.83% |
| CCN1C(=O)C(=Cc2c(C)n(CC(=O)NCC3CCCO3)c3ccccc23)C(=O)N(CC)C1=S (stereo not given) | 11.2 µM (active) | – |
| CCCCCCN=C(CC)c1c(O)n(CCCC)c(=O)[nH]c1=O | – | 4.26% [at 57.1 µM] |
| Cc1ccc(Cn2c(C)c3cnn(CC(=O)N4CCC5(CC4)OCCO5)c(=O)c3c2C)cc1 | – | -10.4% |
| O=C1CC(=O)N(Cc2ccccc2)C(=O)N1CCCCCCN1C(=O)CC(=O)N(Cc2ccccc2)C1=O | 2.82 µM (active) | – |
| CC[C@H]1CC2CN3CCc4c([nH]c5ccccc45)C(C(=O)OC)(C2)C13 (stereo not given in full) | – | 12.3% |
